Source: ChEMBL document CHEMBL1961873, “Compounds: GSK PKIS; Assays: Nanosyn kinase panel” (2012)

The compounds below were run on Mast/stem cell growth factor receptor Kit (Homo sapiens), P10721 [D816V]. Conditions: at 1 µM.
Mast/stem cell growth factor receptor Kit (Homo sapiens), P10721 [D816V], sequence (P10721 whole entry D816V): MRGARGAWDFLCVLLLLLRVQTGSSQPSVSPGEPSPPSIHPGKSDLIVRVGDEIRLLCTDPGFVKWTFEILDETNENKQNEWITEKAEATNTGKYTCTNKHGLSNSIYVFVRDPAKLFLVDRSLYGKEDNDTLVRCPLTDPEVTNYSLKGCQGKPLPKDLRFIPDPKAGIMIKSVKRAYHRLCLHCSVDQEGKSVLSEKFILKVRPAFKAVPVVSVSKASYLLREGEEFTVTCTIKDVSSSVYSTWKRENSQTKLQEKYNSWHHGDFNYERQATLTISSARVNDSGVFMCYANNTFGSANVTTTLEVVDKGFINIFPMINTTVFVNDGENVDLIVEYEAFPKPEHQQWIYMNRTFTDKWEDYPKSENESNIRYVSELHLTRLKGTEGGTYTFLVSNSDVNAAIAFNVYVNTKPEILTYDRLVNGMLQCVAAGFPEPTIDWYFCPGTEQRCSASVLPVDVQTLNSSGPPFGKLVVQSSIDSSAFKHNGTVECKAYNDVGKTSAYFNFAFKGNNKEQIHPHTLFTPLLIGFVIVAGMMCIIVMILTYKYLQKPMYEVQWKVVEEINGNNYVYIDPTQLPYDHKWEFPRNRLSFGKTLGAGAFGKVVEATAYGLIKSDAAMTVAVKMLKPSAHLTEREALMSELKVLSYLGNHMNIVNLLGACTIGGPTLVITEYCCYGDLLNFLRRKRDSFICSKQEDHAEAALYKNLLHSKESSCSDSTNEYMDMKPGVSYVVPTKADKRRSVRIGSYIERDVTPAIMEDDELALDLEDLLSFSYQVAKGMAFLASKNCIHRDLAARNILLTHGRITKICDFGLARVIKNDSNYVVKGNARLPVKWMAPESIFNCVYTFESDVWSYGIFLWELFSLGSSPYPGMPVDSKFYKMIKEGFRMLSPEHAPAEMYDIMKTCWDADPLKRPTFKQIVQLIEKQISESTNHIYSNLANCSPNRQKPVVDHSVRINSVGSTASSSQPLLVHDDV

SMILES | inhibition
COc1cccc(-n2ncc3c(N/N=C/c4ccc(C)cc4)ncnc32)c1 | 6.2%
COc1cc2ncnc(Nc3ccc4c(cnn4Cc4ccccc4)c3)c2cc1OC | 2.79%
Cc1ccc(NC(=O)CC2CC2)cc1-c1ccc(C(=O)NCC2CC2)cc1 | 3.9%
COc1ccc2ncnc(Nc3ccc(OCc4ccccc4)cc3)c2c1 | 0.98%
Nc1nccc(-c2c(-c3ccc(F)cc3)ncn2CCCN2CCOCC2)n1 | 5.35%
CN(C)C(=O)O[C@@H]1CN[C@@H](C#Cc2cc3ncnc(Nc4ccc(OCc5cccc(F)c5)c(Cl)c4)c3s2)C1 | -2.75%
Cc1cc(O)cc(C)c1/C=C/c1cncc(C(=O)N(C)C)c1 | 1.49%
Cc1cc(-c2ccccn2)cc(C)c1/C=C/c1cncc(-c2nn[nH]n2)c1 | -1.39%
CN(C)C(=O)O[C@H]1CN[C@H](C#Cc2cc3ncnc(Nc4ccc(OCc5cccc(F)c5)c(Cl)c4)c3s2)C1 | -1.14%
Oc1cccc(-c2nc(-c3ccccc3)[nH]c2-c2ccncc2)c1 | 6.52%
c1ccc(Cc2nc3ccc(Nc4ncnc5ccccc45)cc3[nH]2)cc1 | 7.57%
CCn1c(-c2nonc2N)nc2ccc(F)cc21 | 3.76%
Cc1ccc2c(-c3ccnc(Nc4ccc5c(c4)OCCO5)n3)c(-c3ccc(C(F)(F)F)cc3)nn2n1 | 0.16%
N#Cc1c(NC(=O)c2ccccc2F)sc2c1CCCC2 | -3.62%
CCOc1nccc2c1nc(-c1nonc1N)n2CC | 3.77%
Nc1ccc(C#Cc2cncnc2Nc2ccc(OCc3cccc(F)c3)c(Cl)c2)cc1 | 3.81%
Cc1nc(-c2ccccc2)n2nc(NCCCN3CCOCC3)ncc12 | 1.56%

SMILES | inhibition
CN(c1ccc(NC(=O)Nc2ccc(OC(F)(F)F)cc2)cc1)c1ccnc(Nc2cccc(S(N)(=O)=O)c2)n1 | 2.45%
COc1ccc(-c2nn3ncccc3c2-c2ccnc(Nc3cccc(C(F)(F)F)c3)n2)cc1 | 3.05%
COC(=O)c1ccc2c(c1)C(=Cc1cc(Br)c(O)c(Br)c1)C(=O)N2 | 4.08%
Cc1ccc2c(-c3ccnc(Nc4cccc(C(F)(F)F)c4)n3)c(-c3ccccc3)nn2n1 | 6.47%
NS(=O)(=O)c1ccc(Nc2cc(-c3cccc(O)c3)n[nH]2)cc1 | 4.78%
COc1cc(/C=N/Nc2ncnc3c2cnn3C(C)C)ccc1O | 4.07%
Cc1ccc2c(c1)/C(=N/Nc1ccc(S(N)(=O)=O)cc1)C(=O)N2 | -3.04%
OCc1ccc(-c2nc(-c3ccccn3)c(-c3ccc4c(c3)OCO4)[nH]2)cc1 | 1.86%
CC(C)c1ccc(Nc2nccc(-c3cnn4ncccc34)n2)cc1 | 4.42%
O=S(=O)(CCOCc1ccc(-c2ccc3ncnc(Nc4ccc(OCc5cccc(F)c5)c(Cl)c4)c3c2)o1)c1ccccc1 | -1.83%
O=C1Nc2ccccc2/C1=C/Nc1ccc2[nH]c(=O)[nH]c2c1 | 10.1%
CCCN1CCCC(c2ccc(Nc3nc(Nc4cc(F)ccc4C(N)=O)c4cc[nH]c4n3)c(OC)c2)C1 (stereo unspecified) | 4.83%
CN(C)c1cc2c(Nc3ccc4c(cnn4Cc4ccccc4)c3)ncnc2cn1 | 2.07%
CCS(=O)(=O)c1ccc(OC)c(Nc2nccc(N(C)c3ccc4c(C)n[nH]c4c3)n2)c1 | 23.9%
CCn1c(-c2nonc2N)nc2c(C#CC(C)(C)O)nc(OCCNC)cc21 | 3.95%
COc1cc(Nc2nccc(-c3cnn4ncccc34)n2)cc(OC)c1 | 9.04%

The compounds below were run on Mast/stem cell growth factor receptor Kit (Homo sapiens), P10721 [T670I]. Conditions: at 0.1 µM.
Mast/stem cell growth factor receptor Kit (Homo sapiens), P10721 [T670I], sequence (P10721 whole entry T670I): as the sequence (P10721 whole entry D816V) above, with T670I, V816D counted along it

SMILES | inhibition
COc1cccc(-n2ncc3c(N/N=C/c4ccc(C)cc4)ncnc32)c1 | 0.52%
COc1cc2ncnc(Nc3ccc4c(cnn4Cc4ccccc4)c3)c2cc1OC | 2.31%
Cc1ccc(NC(=O)CC2CC2)cc1-c1ccc(C(=O)NCC2CC2)cc1 | 2.39%
COc1ccc2ncnc(Nc3ccc(OCc4ccccc4)cc3)c2c1 | 0.74%
Nc1nccc(-c2c(-c3ccc(F)cc3)ncn2CCCN2CCOCC2)n1 | 5%
CN(C)C(=O)O[C@@H]1CN[C@@H](C#Cc2cc3ncnc(Nc4ccc(OCc5cccc(F)c5)c(Cl)c4)c3s2)C1 | -2.12%
Cc1cc(O)cc(C)c1/C=C/c1cncc(C(=O)N(C)C)c1 | 2.61%
Cc1cc(-c2ccccn2)cc(C)c1/C=C/c1cncc(-c2nn[nH]n2)c1 | 5.04%
CN(C)C(=O)O[C@H]1CN[C@H](C#Cc2cc3ncnc(Nc4ccc(OCc5cccc(F)c5)c(Cl)c4)c3s2)C1 | 1.09%
Oc1cccc(-c2nc(-c3ccccc3)[nH]c2-c2ccncc2)c1 | 2.52%
c1ccc(Cc2nc3ccc(Nc4ncnc5ccccc45)cc3[nH]2)cc1 | 5.98%
CCn1c(-c2nonc2N)nc2ccc(F)cc21 | 3.59%
Cc1ccc2c(-c3ccnc(Nc4ccc5c(c4)OCCO5)n3)c(-c3ccc(C(F)(F)F)cc3)nn2n1 | -0.41%
N#Cc1c(NC(=O)c2ccccc2F)sc2c1CCCC2 | -0.75%
CCOc1nccc2c1nc(-c1nonc1N)n2CC | 4.03%
Nc1ccc(C#Cc2cncnc2Nc2ccc(OCc3cccc(F)c3)c(Cl)c2)cc1 | 1.88%
Cc1nc(-c2ccccc2)n2nc(NCCCN3CCOCC3)ncc12 | 1.72%

SMILES | inhibition
CN(c1ccc(NC(=O)Nc2ccc(OC(F)(F)F)cc2)cc1)c1ccnc(Nc2cccc(S(N)(=O)=O)c2)n1 | 22.9%
COc1ccc(-c2nn3ncccc3c2-c2ccnc(Nc3cccc(C(F)(F)F)c3)n2)cc1 | 3.67%
COC(=O)c1ccc2c(c1)C(=Cc1cc(Br)c(O)c(Br)c1)C(=O)N2 | 2%
Cc1ccc2c(-c3ccnc(Nc4cccc(C(F)(F)F)c4)n3)c(-c3ccccc3)nn2n1 | 2.51%
NS(=O)(=O)c1ccc(Nc2cc(-c3cccc(O)c3)n[nH]2)cc1 | 4.57%
COc1cc(/C=N/Nc2ncnc3c2cnn3C(C)C)ccc1O | 3.16%
Cc1ccc2c(c1)/C(=N/Nc1ccc(S(N)(=O)=O)cc1)C(=O)N2 | 3.2%
OCc1ccc(-c2nc(-c3ccccn3)c(-c3ccc4c(c3)OCO4)[nH]2)cc1 | 3.18%
CC(C)c1ccc(Nc2nccc(-c3cnn4ncccc34)n2)cc1 | 19.5%
O=S(=O)(CCOCc1ccc(-c2ccc3ncnc(Nc4ccc(OCc5cccc(F)c5)c(Cl)c4)c3c2)o1)c1ccccc1 | 5.11%
O=C1Nc2ccccc2/C1=C/Nc1ccc2[nH]c(=O)[nH]c2c1 | 13.6%
CCCN1CCCC(c2ccc(Nc3nc(Nc4cc(F)ccc4C(N)=O)c4cc[nH]c4n3)c(OC)c2)C1 (stereo unspecified) | 2.47%
CN(C)c1cc2c(Nc3ccc4c(cnn4Cc4ccccc4)c3)ncnc2cn1 | 3.06%
CCS(=O)(=O)c1ccc(OC)c(Nc2nccc(N(C)c3ccc4c(C)n[nH]c4c3)n2)c1 | 5.56%
CCn1c(-c2nonc2N)nc2c(C#CC(C)(C)O)nc(OCCNC)cc21 | 0.61%
COc1cc(Nc2nccc(-c3cnn4ncccc34)n2)cc(OC)c1 | 80.7%
